FBPA coupling cs – qHTS Assay for Inhibitors of Fructose-1,6-bisphosphate Aldolase from Giardia Lamblia: Coupling assay counterscreen; coupling enzyme system counterscreen, AmpLite Red fluorescence; AID 2472, 2010; actives 0.67% (n = 290,000); activity change, negative = inhibition, % at 58.2 µM, hits read low; in the data active = activity change below about -30%
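Counterscreen lacking aldolase: glyceraldehyde-3-phosphate coupling-enzyme reagent preincubated 10 min at RT with compound (at 57.5 uM final), then substrate/coupling system with AmpLite Red added; fluorescence read at 525/598 nm after 20 min RT.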
Sfp inh – qHTS Assay for Inhibitors of Bacillus subtilis Sfp phosphopantetheinyl transferase (PPTase) | 4'-phosphopantetheinyl transferase ffp (Bacillus subtilis), Q9F4F7 | Biochemical Sfp PPTase activity, qHTS | Potency, µM, without a hit: largest response in the series, negative = inhibition, most hits filed as inhibitors | actives 3.5% (n = 310,000) | AID 1490, 2009;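 also: the enzyme is Sfp with the accession as filed and its product quenches rhodamine fluorescence; potency is read from the fitted curve at half-maximal effect; 0% = enzyme reaction without inhibitor and -100% = no enzyme wells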
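Sfp 15 nM + cpd, 15 min RT; start w/ rhodamine-CoA 5 uM, BHQ-2-YbbR 12.5 uM (final); 50 mM Hepes pH 7.6, 10 mM MgCl2, 0.01% NP-40, 0.01% BSA; read 525/598 nm at 0 and 30 min.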
ELG1 DNA repair – qHTS screen for small molecules that inhibit ELG1-dependent DNA repair in human embryonic kidney (HEK293T) cells expressing luciferase-tagged ELG1 | actives 2.3% (n = 330,000) | Potency, µM (series often up to 46.1 µM), for the others: at the highest dose activity change, negative = inhibition, most hits filed as inhibitors | HEK293T ELG1-luciferase reporter, luminescence, 16 h; DNA damage induced by 5-fluorouridine; also: potency is read from the fitted curve at half-maximal effect; nearly all actives have a fitted effect of over 55% in size
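HEK293T cells expressing luciferase-tagged ELG1 (2,000/well) received 5-Fluorouridine plus compound or DMSO for 16 hr at 37 °C. Luciferase was read by ONE-Glo luminescence after 30 min at room temperature.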
Giardia killer – Small Molecules that selectively kill Giardia lamblia: qHTS | Giardia lamblia trophozoite viability | activity change, % at 7.66 µM, hits read low | actives 0.15% (n = 340,000); in the data active = activity change below about -80%; inconclusive = between about -30% and that limit;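 also: parasites exposed to compound for two days anaerobically before the ATP read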
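Anaerobic 48 hrs incubation at 37 deg C of 100 trophozoites/well with test compounds; ATPLite 1-Step luminescence, 15-30 min RT, reports cellular ATP as viability.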
The depositor's hits bear a star. The list is not random: actives were taken first. Their share in the collection is about 5.5%. Unless noted, calls follow the shape of the dose curve; as a rule, active = well fitted curve in the direction sought with a large enough effect; inconclusive = small, poorly fitted or top-dose-only effect, or another doubt; inactive = no such curve, though single readings can be large; an effect the other way counts as inactive or inconclusive. Unless noted, % is scaled to controls: 0 for no effect and ±100 for the full control effect.

CC1Cc2ccccc2N1C(=O)Cn1nnc(-c2ccccc2NC(=O)C2CCC2)n1 (stereo not given) was read as FBPA coupling cs 0, Sfp inh -2%, ELG1 DNA repair 23µM* and Giardia killer 17.
Screening COCCNc1nnc(SCC(=O)Nc2cc(-c3ccccc3)nn2-c2ccccc2)s1 returned FBPA coupling cs 4, Sfp inh 2%, ELG1 DNA repair 21µM* and Giardia killer -15.
CCOc1ccccc1C(=S)NC1CCCCC1 was read as FBPA coupling cs 2, Sfp inh 89µM*, ELG1 DNA repair -8% and Giardia killer 6.
For COc1cc(CCC(=O)Nc2sccc2C#N)cc(OC)c1OC the results were FBPA coupling cs 6, Sfp inh 8%, ELG1 DNA repair 23µM* and Giardia killer 16.
For O=C(NNC1=Nc2ccccc2SC1)c1cccc([N+](=O)[O-])c1 the results were FBPA coupling cs 1, Sfp inh 15%, ELG1 DNA repair 16µM* and Giardia killer 10.
Screening Cc1ccc2c(c1)c1c3n2CCN(C(=O)C2CC2)C3CCC1 (stereo not given) returned FBPA coupling cs -36*, Sfp inh inconclusive, ELG1 DNA repair 8% and Giardia killer -4.
Cc1cccc(C)c1NC(=S)N/N=C1\CC2CC=CC12 (stereo not given) was read as FBPA coupling cs 1, Sfp inh inconclusive, ELG1 DNA repair -9% and Giardia killer -2.
For C=CCN(c1ccccc1OC)S(=O)(=O)c1ccc(Cl)c(C(=O)Nc2ccc(N3CCOCC3)cc2)c1 the results were FBPA coupling cs -4, Sfp inh 6%, ELG1 DNA repair 7.3µM* and Giardia killer -22.
For COc1ccc(C(=O)Nc2ccc3oc(Cc4ccc(Cl)cc4)nc3c2)cc1OC the results were FBPA coupling cs 1, Sfp inh inconclusive, ELG1 DNA repair 21µM* and Giardia killer -21.
`CC(=O)N1c2ccc(S(=O)(=O)NCC3CCC(C(=O)Nc4cccc(C)n4)CC3)cc2CC1C` (stereo not given) gave Sfp inh 14%, ELG1 DNA repair inconclusive and Giardia killer 1.
Screening Cc1[nH]c2ccccc2c1C(=O)CN1C(=O)C(=O)N(CCC2=CCCCC2)C1=O returned ELG1 DNA repair 2% and Giardia killer -25.
Screening CC(=C/c1ccco1)/C=N/NC(=O)c1ccncc1 returned FBPA coupling cs -22, Sfp inh -7%, ELG1 DNA repair -68% and Giardia killer 12.
`Cc1noc(C)c1C(=O)Nc1sc2c(c1C(N)=O)CCCCC2` gave FBPA coupling cs 0, Sfp inh 45µM*, ELG1 DNA repair inconclusive and Giardia killer 0.
Screening O=C(Cc1ccccc1)N/N=C/c1cccn1-c1ccc([N+](=O)[O-])cc1 returned FBPA coupling cs 9, Sfp inh -16%, ELG1 DNA repair inconclusive and Giardia killer 3.
O=[N+]([O-])c1cc(-c2ncccn2)c([N+](=O)[O-])s1 was read as FBPA coupling cs -84*, Sfp inh inconclusive, ELG1 DNA repair inconclusive and Giardia killer 9.
For COCCNC(=S)Nc1ccc2nsnc2c1 the results were FBPA coupling cs -43*, Sfp inh -9%, ELG1 DNA repair 4% and Giardia killer 11.
`C=C(C(=O)c1ccccc1)C(NC(C)(C)C)c1ccccc1` (stereo not given) gave Giardia killer -11.
For Cc1ccc(C(=O)N/C(=C/c2cccnc2)C(=O)N2CCCCCC2)cc1 the results were Sfp inh 4%, ELG1 DNA repair 2% and Giardia killer 4.
Screening COCCSc1nnc(NC(=O)C2CC(=O)N(c3ccc(OC)cc3)C2)s1 (stereo not given) returned FBPA coupling cs 3, Sfp inh 29%, ELG1 DNA repair 3% and Giardia killer 0.
For COc1ccc(Cl)cc1NC(=O)c1cccc(S(=O)(=O)Nc2c(C)n(C)n(-c3ccccc3)c2=O)c1 the results were Giardia killer -6.
Screening CO[C@H]1COC(=O)C/C=C\[C@@H](C)COC(=O)[C@H]2CCCN2C(=O)C/C=C\[C@H]1C returned FBPA coupling cs 4 and Sfp inh 11%.
For Cc1ncc(CCl)c2c1OC(C)(C)OC2 the results were FBPA coupling cs -38*, Sfp inh 45µM*, ELG1 DNA repair 0% and Giardia killer -2.
CC1CCN(S(=O)(=O)c2ccc3c(c2)oc(=O)n3CC(=O)NCc2ccc3c(c2)OCO3)CC1 was read as FBPA coupling cs -2, Sfp inh 17%, ELG1 DNA repair 10µM* and Giardia killer -16.
For Nc1cc(=O)[nH]c(SCCSc2cc(Cl)ccc2Cl)n1 the results were FBPA coupling cs 0, Sfp inh -12%, ELG1 DNA repair inconclusive and Giardia killer 6.
`Cc1cc(=O)n2c3c(sc2n1)C(=O)N(Cc1ccccc1)C3=O` gave FBPA coupling cs 2, Sfp inh 13µM* and ELG1 DNA repair -9%.
Screening Cc1occc1C(=O)N/N=C/C1=C(N2CCOCC2)C(=C\c2ccc(Cl)cc2)/CC1 returned FBPA coupling cs -1, Sfp inh 18%, ELG1 DNA repair 7% and Giardia killer 9.
For CCCCn1nnnc1SCC(=O)Nc1sc2c(c1C#N)CCCC2 the results were FBPA coupling cs 3, Sfp inh 11%, ELG1 DNA repair inconclusive and Giardia killer -2.
Screening CC(C)CC(=O)Nc1ccc(C(=O)CN2C(=O)NC3(CCOc4ccccc43)C2=O)cc1 (stereo not given) returned ELG1 DNA repair 0% and Giardia killer -1.
`CCc1ccc(Nc2nnc(SCC(=O)N(C)CC(=O)Nc3ccccc3CC)s2)cc1` gave FBPA coupling cs -14, Sfp inh 4%, ELG1 DNA repair 18µM* and Giardia killer -9.
Screening O=C(N/C(=C\c1ccco1)C(=O)N1CCOCC1)c1ccccc1Cl returned FBPA coupling cs 2, Sfp inh 4%, ELG1 DNA repair 0% and Giardia killer 7.
`CNc1sc(C(=O)c2cccs2)c(N)c1-c1nc2ccccc2s1` gave FBPA coupling cs -1, Sfp inh 13µM*, ELG1 DNA repair inconclusive and Giardia killer 3.
Screening O=C(c1cc(-c2cccnc2)nc2ccccc12)N1CCCc2ccccc21 returned FBPA coupling cs 4, Sfp inh 4%, ELG1 DNA repair 21µM* and Giardia killer -2.
Screening CC(C)OC(=O)c1c(N)sc2c1CCCC2 returned Giardia killer 0.
[O-]/[N+](=N\Nc1ccc(Cl)cc1)c1ccccc1 was read as Giardia killer -2.
`C/C(CC(=O)Nc1ccccn1)=N\NC(=O)c1cnccn1` gave FBPA coupling cs 1, Sfp inh 45µM*, ELG1 DNA repair inconclusive and Giardia killer -17.

High-throughput results deposited in PubChem BioAssay by National Center for Advancing Translational Sciences (NCATS).
